Data reported in PubChem BioAssay AID743433 (Vanderbilt Specialized Chemistry Center, 2014).

Biological target: Metabotropic glutamate receptor 2 (Homo sapiens) (UniProt Q14416)
Assay: mGlu2 agonist response modulation at 10 µM, profiling panel, selectivity assay for mGlu8/mGlu7 PAM project, cell-based, GIRK thallium flux, agonist curve fold shift (AID 743433)
Conditions: mGlu2/GIRK cells, agonist CRC shift, agonist EC50 fold shift

Chain of Metabotropic glutamate receptor 2 (Homo sapiens) (Q14416 whole entry, looked up): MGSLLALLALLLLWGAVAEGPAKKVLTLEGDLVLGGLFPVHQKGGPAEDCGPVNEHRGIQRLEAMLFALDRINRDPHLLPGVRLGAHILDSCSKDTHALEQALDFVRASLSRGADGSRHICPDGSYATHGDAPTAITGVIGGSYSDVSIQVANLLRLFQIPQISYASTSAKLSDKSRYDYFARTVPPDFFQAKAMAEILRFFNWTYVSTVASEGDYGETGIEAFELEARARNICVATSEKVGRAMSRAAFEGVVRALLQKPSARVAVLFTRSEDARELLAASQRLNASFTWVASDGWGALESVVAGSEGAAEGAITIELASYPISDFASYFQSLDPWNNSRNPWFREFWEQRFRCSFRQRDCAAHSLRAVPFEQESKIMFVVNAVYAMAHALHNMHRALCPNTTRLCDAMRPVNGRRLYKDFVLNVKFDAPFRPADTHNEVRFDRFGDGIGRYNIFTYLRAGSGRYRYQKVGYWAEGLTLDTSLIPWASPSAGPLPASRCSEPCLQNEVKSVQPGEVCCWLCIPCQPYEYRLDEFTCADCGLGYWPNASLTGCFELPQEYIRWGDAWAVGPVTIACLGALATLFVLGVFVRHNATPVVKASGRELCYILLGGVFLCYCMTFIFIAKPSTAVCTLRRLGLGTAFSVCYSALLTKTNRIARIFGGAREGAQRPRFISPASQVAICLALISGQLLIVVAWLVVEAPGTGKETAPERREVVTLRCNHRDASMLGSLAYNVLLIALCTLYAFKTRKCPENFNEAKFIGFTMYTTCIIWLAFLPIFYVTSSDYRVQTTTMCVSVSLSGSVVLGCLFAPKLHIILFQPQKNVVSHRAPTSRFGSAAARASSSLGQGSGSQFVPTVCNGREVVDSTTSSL

COC(=O)c1ccc(-n2c(C)cc(C(=O)CSc3ccc(NC(C)=O)cc3)c2C)cc1
fold shift: 1
